Experiment [1] is described as follows: hit retest on RPL19A-GFP reporter strain – cell-based, S. cerevisiae, flow cytometry, cherry picks, mother/daughter gates, confirmation (AID 2270;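 active means GFP response below 50% of the DMSO control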). Particulars: 3 h, at 10 µM, stronger effect = lower value, 100 = same GFP as DMSO wells.
Experiment [2] can be described thus: yeast TOR pathway reporter LAP4-GFP change – cell-based, cherry picks, flow cytometry, mother/daughter gates, confirmation (AID 2271;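 active means GFP response above 150% of the DMSO control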;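 further: ratio of sample to DMSO plate mean so 100% equals DMSO level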). Particulars: S. cerevisiae LAP4-GFP strain, 3 h, at 10 µM, stronger effect = higher value.
The nature of experiment [3]: TOR pathway reporter MEP2-GFP, retest of hits – S. cerevisiae, flow cytometry GFP, cherry picks, confirmation (AID 2272;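 active means GFP response above 150% of the DMSO control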;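 further: ratio of well signal to plate DMSO mean so 100% equals DMSO level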). Conditions: S. cerevisiae MEP2-GFP strain, 3 h, at 10 µM, stronger effect = higher value.
Experiment [4] is described as follows: yeast AGP1-GFP fluorescence change, single-dose – cell-based, flow cytometry, S. cerevisiae, cherry picks, confirmation (AID 2273;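 active means GFP response above 150% of the DMSO level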;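 further: median GFP channel fluorescence over the whole cell population gate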). Conditions: S. cerevisiae AGP1-GFP strain, 3 h, at 10 µM.
Experiment [5] in a line: TOR pathway CIT2 reporter hit retest – S. cerevisiae, GFP fusion, cherry picks, mother/daughter gates, confirmation (AID 2274;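 active means GFP response above 150% of the DMSO level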). Conditions: S. cerevisiae CIT2-GFP strain, flow cytometry, 3 h, at 10 µM, stronger effect = higher value.
For experiment [6], the target named is Cell division control protein 42 homolog (Homo sapiens) (UniProt P60953). Nature of the experiment: inhibition of fluorescent GTP binding to constitutively active Cdc42 – biochemical, multiplex bead flow cytometry, Bodipy-FL-GTP, dose response (AID 1333;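 active means fitted half-maximal concentration within the tested dose range, moderate curve steepness, a statistically real signal drop, and little compound fluorescence or tag-binding interference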). Conditions: bead-based flow cytometry; series mostly up to 100 µM.
The target is the same in experiment [7]. Nature of the experiment: inhibition of fluorescent GTP binding to wildtype Cdc42 – biochemical, multiplex bead flow cytometry, Bodipy-FL-GTP, dose response (AID 1334;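 active means fitted half-maximal concentration within the tested range, moderate curve steepness, significant signal drop, and little compound fluorescence or bead-linkage interference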). Conditions: bead-based flow cytometry, Bodipy-FL-GTP binding to GST-Cdc42; at 100 µM (top of the series).
Experiment [8] has as its system Ras-related protein Rab-7a (dog), GTP binding. Nature of the experiment: blockers of fluorescent GTP binding to Rab7 – biochemical, wildtype, multiplex bead flow cytometry, dose response (AID 1336; call rule not given here). Conditions: bead-based flow cytometry; series mostly up to 100 µM.
In experiment [9] the target is Ras-related C3 botulinum toxin substrate 1 (Homo sapiens) (UniProt P63000). As to the kind of experiment: inhibition of wildtype Rac1 nucleotide loading – biochemical, multiplex bead flow cytometry, dose response (AID 1340). Conditions: GST-Rac1 beads, Bodipy-FL-GTP binding; at 100 µM (top of the series).
Experiment [10] addresses GTPase HRas (Homo sapiens) (UniProt P01112). As to the kind of experiment: blockade of GTP loading onto mutant Ras – biochemical, activated mutant, multiplex bead flow cytometry, dose response (AID 1341;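 active means dose-response curve with midpoint inside the tested range, moderate steepness, significant amplitude and little compound fluorescence or bead-attachment interference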;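 further: GST-tagged constitutively activated Ras mutant immobilized on beads and multiplexed with other GTPases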). Particulars: bead-based flow cytometry, Bodipy-FL-GTP binding; series mostly up to 100 µM.
Where [11] appears, read: measured here: daughter cell gate.
The mark [12] stands for this setting: measured here: mother cell gate.
Where [13] appears, read: measured here: daughter cell gate response.
Where [14] appears, read: measured here: mother cell gate response.

Structures are written as SMILES. For some of these results: Potency and affinity values are given separately. Active and inactive are the calls of the source.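 How the source made its calls, unless noted: active means dose curve with midpoint inside tested range, moderate steepness, plateau gap beyond fit error, low compound glow and bead-link interference; inactive means the rest.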

Cell division control protein 42 homolog (Homo sapiens), sequence (P60953 whole entry, looked up): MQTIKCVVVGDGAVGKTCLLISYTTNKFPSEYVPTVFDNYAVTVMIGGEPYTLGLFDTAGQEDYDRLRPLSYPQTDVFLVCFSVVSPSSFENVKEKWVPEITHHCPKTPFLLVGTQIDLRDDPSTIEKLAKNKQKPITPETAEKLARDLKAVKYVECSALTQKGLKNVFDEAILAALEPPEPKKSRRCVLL

Regarding `CC12CN3CC(C)(CN(C1)C31CCOCC1)C2=O`, the GFP response vs DMSO in [1] was 95.6% (inactive); in [1] (setting [11]) it was 96.9%; in experiment [1] (setting [12]) it was 96.6%; in experiment [3] it was 96.2% (inactive). In addition, the GFP response relative to DMSO is 99.2% (inactive) in experiment [2], 97.6% in experiment [2] (setting [13]) and 100% in experiment [2] (setting [14]). The GFP response, % of DMSO in experiment [4] is 99.5% (inactive); in experiment [5], 101% (inactive); in experiment [5] (setting [11]), 103%; in [5] (setting [12]), 101%.

In the case of `Cc1cc(OCCCn2cc(C(=O)O)c3ccccc32)ccc1Cl`, the call in [6], in experiment [8] and in experiment [10] was inactive. Also, in experiment [7], the fluorescence, percent of control (lower = inhibition) came out at 58.1%. Also, in [9], the GTP binding signal, raw median fluorescence (lower = inhibition) (MCF (arbitrary fluorescence units)) stood at 28.5.

Turning to `CCN(CC)c1ccc(/C=N/c2sc3c(c2C#N)C2CCN3CC2)c(O)c1`, the compound was classed as inactive in [6], in experiment [8] and in [10]. Moreover, the fluorescence, percent of control (lower = inhibition) in [7] was determined as 91.1%. For the same compound, the GTP binding signal, raw median fluorescence (lower = inhibition) (MCF (arbitrary fluorescence units)) in experiment [9] came out at 248.

On to `O=C1C(=O)c2ccccc2-c2ccccc21`, for which the GFP response vs DMSO is 122% (inactive) in [1], 106% in [1] (setting [11]), 116% in [1] (setting [12]) and 117% (inactive) in experiment [3]. For the same compound, the GFP response relative to DMSO in [2] was 171% (active); in experiment [2] (setting [13]), 143%; in [2] (setting [14]) it was 169%. Also, the GFP response, % of DMSO in [4] was 126% (inactive); in [5], 88.7% (inactive); in [5] (setting [11]), 89.9%; in experiment [5] (setting [12]) it was 82.6%.

For the compound `O=C1CN=C(c2ccccc2)c2cc(Br)ccc2N1Cc1cc(=O)n2ccccc2n1`, the compound was classed as inactive in experiment [6] and in experiment [10]. In experiment [7], the fluorescence, percent of control (lower = inhibition) stood at 47.5%. In experiment [9], this compound returned a GTP binding signal, raw median fluorescence (lower = inhibition) (MCF (arbitrary fluorescence units)) of 216.

Consider `CCOc1ccc(C2SCC(=O)Nc3c2c(C)nn3C2CCOC(C)(C)C2)cc1` (configuration not stated), for which the result in [6], in [8] and in [10] was inactive. The same compound yielded a fluorescence, percent of control (lower = inhibition) in [7] of 96.5%. This compound also displayed a GTP binding signal, raw median fluorescence (lower = inhibition) (MCF (arbitrary fluorescence units)) in [9] of 195.

Regarding `O=c1[nH]c(=S)[nH]c(O)c1N=Nc1cc2c(cc1[N+](=O)[O-])OCO2`, the outcome in [6], in experiment [8] and in experiment [10] was inactive. The compound also yielded a fluorescence, percent of control (lower = inhibition) in experiment [7] of 24.3%. For the same compound, in experiment [9], the GTP binding signal, raw median fluorescence (lower = inhibition) (MCF (arbitrary fluorescence units)) came to 211.

Consider `CCOC(=O)c1c(NC(=O)c2c(N)n(CCCOC)c3nc4ccccc4nc23)sc2c1CCCC2`, for which the compound was called inactive in [6], in [8] and in experiment [10]. This compound displayed a fluorescence, percent of control (lower = inhibition) in experiment [7] of 77.3%. The same compound gave a GTP binding signal, raw median fluorescence (lower = inhibition) (MCF (arbitrary fluorescence units)) in experiment [9] of 151.

`O=C(O)c1cn(Cc2ccc(Br)cc2)c2ccccc12`: the compound was classed as inactive in [6], in [8] and in experiment [10]. For the same compound, in experiment [7], the fluorescence, percent of control (lower = inhibition) worked out at 91.7%. The GTP binding signal, raw median fluorescence (lower = inhibition) (MCF (arbitrary fluorescence units)) in experiment [9] amounted to 74.

With `C[C@]12CCC(=O)C=C1CC[C@@H]1[C@@H]2CC[C@]2(C)C(=O)CC[C@@H]12`, the GFP response vs DMSO was 96.8% (inactive) in [1], 95.1% in [1] (setting [11]), 97.7% in experiment [1] (setting [12]) and 94.1% (inactive) in experiment [3]. Further, the GFP response relative to DMSO in [2] was 102% (inactive); in experiment [2] (setting [13]), 102%; in experiment [2] (setting [14]), 101%. The GFP response, % of DMSO in experiment [4] was 91.2% (inactive); in [5], 98.3% (inactive); in experiment [5] (setting [11]), 97.2%; in experiment [5] (setting [12]), 99.7%.
